# Results taken from PubChem BioAssay.
# Calls of active or inactive are those of the source.
# Experiments:
# [1] = system: PRMT1 (protein arginine N-methyltransferase 1); experiment: small molecules binding arginine methyltransferase PRMT1 – biochemical, small-molecule microarray, 635 nm fluorescence, primary screen (AID 1088); settings: higher = more signal;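 note: binding of Prmt1 protein to compounds spotted on small-molecule microarray slides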
# [2] = growth effects on S. cerevisiae YJM789 – YJM789 clinical isolate, OD600, 24 h, basal, primary screen (AID 1089); settings: higher = more signal, called active from +8 up or from −8 down;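 note: growth of clinical yeast isolate S. cerevisiae YJM 789 seeded 1000 cells per well; test concentration not given here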
# [3] = S. pombe growth modifiers, basal conditions – strain 972, OD600, 24 h, no modulator, primary screen (AID 1090);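 note: basal condition with compound alone and no growth modifier present; test concentration not given here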; settings: S. pombe 972 growth, higher = more signal, called active from +8 up or from −8 down
# [4] = budding yeast growth modifiers under rapamycin – strain BY4716, OD600, 96 h, primary screen (AID 1091); note: test concentration not given here; settings: S. cerevisiae BY4716 + rapamycin, higher = more signal, called active from +8 up or from −8 down
# [5] = biological target: Torsin-1A-interacting protein 2 (Homo sapiens) (UniProt Q8NFQ8); experiment: small molecules binding lysate-expressed LULL1 – cell lysate, human LULL1 lysate, 635/667 nm fluorescence, primary screen (AID 1092); settings: small-molecule microarray, hLULL1 lysate binding, 635 nm fluorescence; higher = more signal;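 note: probe is lysate of COS7 cells overexpressing human LULL1; score merges per-feature 667 nm fluorescence with signal-to-noise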
# [6] = optical density change of DRC41 E. coli – strain DRC41, OD650, 24 h, E. coli filamentation project, primary screen (AID 1093);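 note: MC1000 strain lacking acrAB efflux and sulA so SOS filamentation is blocked; test concentration not given here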; settings: E. coli DRC41 growth, higher = more signal, called active from +8 up or from −8 down
# [7] = probe aLefty2 binding to arrayed compounds – biochemical, biotinylated probe, 635/667 nm fluorescence, primary screen (AID 1094); settings: small-molecule microarray, higher = more signal;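 note: score merges spot fluorescence near 667 nm with spot signal-to-noise ratio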
# [8] = system: Noggin (protein binding on small-molecule microarray); experiment: small molecules binding Noggin protein – biochemical, 635/667 nm fluorescence, primary screen (AID 1095); settings: 635 nm fluorescence, higher = more signal;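 note: score merges 667 nm feature fluorescence with signal to noise over triplicate slides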
# [9] = biological target: Neurogenic locus notch homolog protein 3 (Homo sapiens) (UniProt Q9UM47); experiment: small molecules binding NOTCH3 protein – biochemical, 635/667 nm fluorescence, primary screen (AID 1096); settings: small-molecule microarray, 635 nm fluorescence, higher = more signal
# [10] = probe aEGFR binding to arrayed compounds – biochemical, biotinylated probe, 635/667 nm fluorescence, primary screen (AID 1097); settings: small-molecule microarray, higher = more signal;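 note: probe is a biotinylated anti-EGFR antibody binding compounds printed on slides; score combines fluorescence near 667 nm and signal to noise of each spot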
# Neurogenic locus notch homolog protein 3 (Homo sapiens), sequence (Q9UM47 whole entry, looked up): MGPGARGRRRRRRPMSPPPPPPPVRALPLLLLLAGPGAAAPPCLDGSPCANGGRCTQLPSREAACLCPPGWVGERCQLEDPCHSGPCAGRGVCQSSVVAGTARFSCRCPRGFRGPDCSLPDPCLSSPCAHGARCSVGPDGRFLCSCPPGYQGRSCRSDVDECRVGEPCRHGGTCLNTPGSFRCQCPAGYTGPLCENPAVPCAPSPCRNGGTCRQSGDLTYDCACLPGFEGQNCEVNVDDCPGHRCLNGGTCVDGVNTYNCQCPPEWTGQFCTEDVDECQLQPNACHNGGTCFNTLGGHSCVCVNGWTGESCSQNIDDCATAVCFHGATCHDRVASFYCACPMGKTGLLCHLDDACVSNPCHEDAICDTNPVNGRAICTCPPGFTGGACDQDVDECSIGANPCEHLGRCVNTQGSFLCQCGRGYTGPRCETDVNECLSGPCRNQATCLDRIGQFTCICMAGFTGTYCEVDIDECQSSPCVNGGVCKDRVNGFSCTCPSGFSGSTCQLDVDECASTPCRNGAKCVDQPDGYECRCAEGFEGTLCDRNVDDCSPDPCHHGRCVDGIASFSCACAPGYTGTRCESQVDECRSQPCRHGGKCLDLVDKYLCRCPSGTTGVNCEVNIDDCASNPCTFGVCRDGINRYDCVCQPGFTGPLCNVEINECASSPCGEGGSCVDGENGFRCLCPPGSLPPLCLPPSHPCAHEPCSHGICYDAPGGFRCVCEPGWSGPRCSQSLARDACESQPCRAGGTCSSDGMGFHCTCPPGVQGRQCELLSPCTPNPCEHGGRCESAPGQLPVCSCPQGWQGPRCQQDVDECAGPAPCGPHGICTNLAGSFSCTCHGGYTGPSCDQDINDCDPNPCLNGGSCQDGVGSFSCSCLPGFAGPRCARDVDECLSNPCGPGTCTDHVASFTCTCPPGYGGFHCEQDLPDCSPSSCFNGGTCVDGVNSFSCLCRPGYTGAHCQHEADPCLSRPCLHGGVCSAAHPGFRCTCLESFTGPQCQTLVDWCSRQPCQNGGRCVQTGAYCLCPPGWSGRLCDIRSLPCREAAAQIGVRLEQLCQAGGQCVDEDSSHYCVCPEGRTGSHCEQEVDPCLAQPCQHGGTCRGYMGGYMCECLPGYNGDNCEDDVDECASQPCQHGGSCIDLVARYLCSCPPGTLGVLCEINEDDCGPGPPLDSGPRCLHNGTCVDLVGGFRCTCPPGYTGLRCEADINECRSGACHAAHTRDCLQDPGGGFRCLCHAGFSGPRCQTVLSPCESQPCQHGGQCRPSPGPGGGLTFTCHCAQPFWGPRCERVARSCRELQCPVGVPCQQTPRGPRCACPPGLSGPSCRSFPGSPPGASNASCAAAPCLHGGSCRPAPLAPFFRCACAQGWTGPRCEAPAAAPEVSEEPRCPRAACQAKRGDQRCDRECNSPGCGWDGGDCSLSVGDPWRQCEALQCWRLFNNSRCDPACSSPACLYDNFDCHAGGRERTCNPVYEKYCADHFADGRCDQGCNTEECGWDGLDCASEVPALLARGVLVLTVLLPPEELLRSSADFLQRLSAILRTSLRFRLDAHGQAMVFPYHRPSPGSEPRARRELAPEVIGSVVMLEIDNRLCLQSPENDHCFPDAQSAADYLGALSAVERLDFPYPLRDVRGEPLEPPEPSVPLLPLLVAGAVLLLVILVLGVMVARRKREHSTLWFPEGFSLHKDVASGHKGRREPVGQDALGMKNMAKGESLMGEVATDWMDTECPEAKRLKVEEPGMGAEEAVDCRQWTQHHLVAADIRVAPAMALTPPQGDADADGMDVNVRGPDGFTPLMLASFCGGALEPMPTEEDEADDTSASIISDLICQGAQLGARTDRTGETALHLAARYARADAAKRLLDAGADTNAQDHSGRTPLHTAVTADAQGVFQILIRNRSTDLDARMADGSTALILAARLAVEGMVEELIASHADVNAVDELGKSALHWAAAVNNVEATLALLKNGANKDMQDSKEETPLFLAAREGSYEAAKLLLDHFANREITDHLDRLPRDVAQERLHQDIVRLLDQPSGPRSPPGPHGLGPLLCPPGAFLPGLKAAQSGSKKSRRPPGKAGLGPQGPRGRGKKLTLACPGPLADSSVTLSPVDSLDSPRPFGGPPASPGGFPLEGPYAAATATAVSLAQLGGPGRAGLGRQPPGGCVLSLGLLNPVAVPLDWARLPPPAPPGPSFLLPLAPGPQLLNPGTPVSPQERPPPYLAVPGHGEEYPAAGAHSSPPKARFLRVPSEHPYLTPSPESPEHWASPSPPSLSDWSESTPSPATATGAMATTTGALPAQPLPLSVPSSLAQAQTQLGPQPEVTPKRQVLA
# Torsin-1A-interacting protein 2 (Homo sapiens), sequence (Q8NFQ8 whole entry, looked up): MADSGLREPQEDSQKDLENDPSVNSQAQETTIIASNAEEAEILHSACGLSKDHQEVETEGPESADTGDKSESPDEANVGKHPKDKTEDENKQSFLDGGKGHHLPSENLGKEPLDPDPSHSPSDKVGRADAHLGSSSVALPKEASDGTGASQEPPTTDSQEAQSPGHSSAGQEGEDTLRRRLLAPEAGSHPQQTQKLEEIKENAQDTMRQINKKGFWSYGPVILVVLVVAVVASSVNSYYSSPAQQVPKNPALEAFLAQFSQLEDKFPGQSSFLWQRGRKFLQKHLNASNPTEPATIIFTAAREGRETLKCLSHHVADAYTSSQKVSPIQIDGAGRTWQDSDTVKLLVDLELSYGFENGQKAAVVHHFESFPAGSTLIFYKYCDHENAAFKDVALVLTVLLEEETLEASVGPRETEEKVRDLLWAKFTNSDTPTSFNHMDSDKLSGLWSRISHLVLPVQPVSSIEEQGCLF
SMILES,composite z-score [1],z-score [2],z-score [3],z-score [4],composite z-score [5],z-score [6],composite z-score [7],composite z-score [8],composite z-score [9],composite z-score [10]
CC(C)N1C(=O)[C@@]2(Cc3ccccc31)c1ccccc1C(=O)N(Cc1ccccc1)[C@H]2c1ccc(CO)cc1,-0.0364,1.43 (inactive),0.555 (inactive),-0.204 (inactive),0.0342,0.365 (inactive),-0.578,0.209,-0.508,-0.424
C=C(C(=O)CC[C@@H](OC(=O)c1ccccc1-c1ccccc1C(=O)O)c1ccc(OCCO)cc1)C(C)C,1.55,-0.694 (inactive),-1.26 (inactive),-1.3 (inactive),1.25,0.416 (inactive),0.0028,1.35,1.15,-0.0755
Cc1ccc(S[C@]2(C(=O)NC(C)C)CC(=O)N(Cc3ccccc3)[C@@H]2c2ccc(CO)cc2I)cc1,1.46,-1.12 (inactive),-1.15 (inactive),0.739 (inactive),2.11,0.301 (inactive),-0.102,-1.44,-0.332,-0.0146
COC(=O)Cn1c(C(=O)N(C)C)cc2c1C[C@H]1CN(C(=O)c3ccccc3)[C@@](Cc3ccccc3)(C(=O)OC)[C@@H]21,-0.858,-0.561 (inactive),-0.103 (inactive),-0.207 (inactive),1.36,-0.537 (inactive),0.0022,0.449,0.0571,0.25
COc1cc2c(cc1OC)CN(C(=O)[C@@H]1[C@H]3C(=O)O[C@H](c4ccccc4)[C@H](c4ccccc4)N3[C@H](c3ccc(O)cc3)[C@@]13C(=O)Nc1ccc(C#CC4=CCCCC4)cc13)CC2,1.55,1.63 (inactive),-0.921 (inactive),1.88 (inactive),2.44,2.11 (inactive),-0.0753,0.82,1.08,0.0324
COC(=O)[C@]1(Cc2ccccc2CN=[N+]=[N-])N=C(c2ccc(OCCCO)cc2)O[C@@H]1c1ccccc1N=[N+]=[N-],0.907,-0.267 (inactive),-1.58 (inactive),36.1 (active),1.22,1.08 (inactive),0.0269,0.398,-0.122,-0.297
C=C(CCCC)/C(=C/C[C@@H](OC(C)=O)c1cccc(OCCO)c1)c1cc(C(=O)OC)ccc1OC,1.57,-0.397 (inactive),0.86 (inactive),-0.709 (inactive),0.709,0.236 (inactive),-0.0524,0.656,0.0716,-0.0698
O=C1N(Cc2ccccc2)Cc2ccccc2C[C@@]12COC(c1ccc(OCCCO)cc1)=N2,1.38,1.92 (inactive),-1.05 (inactive),6.73 (inactive),1.79,0.615 (inactive),0.363,0.0489,0.117,-0.0315
COC(=O)[C@@]1(Cc2ccc(F)cc2)[C@@H]2C(=CC(=O)[C@H]2CC(=O)C(=O)N2CCCC2)CN1C(=O)c1ccccc1,1.55,-0.403 (inactive),0.0239 (inactive),0.413 (inactive),3.6,-0.074 (inactive),1.34,1.32,1.13,1.08
CC(C)(C)OC(=O)N1[C@@H](C=C(Br)Br)COC1(C)C,0.656,-2.93 (inactive),-6.61 (inactive),-1.27 (inactive),0.546,1.74 (inactive),-0.0815,0.462,0.668,-0.0954
CCCCC=C[C@@H](NC(=O)C(C)(C)C)c1ccccc1,0.956,0.924 (inactive),1.84 (inactive),4.33 (inactive),1.08,-1.46 (inactive),0.0769,-0.0096,1.11,0.313
CC(C)[Si](C#Cc1ccccc1)(O[C@H](c1ccccc1)c1cn(Cc2ccccc2)nn1)C(C)C,1.02,-1.94 (inactive),-19.9 (active),-2.28 (inactive),2.04,2.14 (inactive),-0.195,1.08,1.01,-0.133
CC(C)C(=C=CC[C@H](O)c1cccc(OCCO)c1)C[C@H](O)c1ccccn1,1.21,0.262 (inactive),0.317 (inactive),-0.647 (inactive),1.55,0.879 (inactive),-0.143,0.731,0.403,-0.157
C=CCC(OC(C)=O)[C@@H]1[C@@H](N(Cc2ccc(-c3ccccc3)cc2)C(=O)Cc2ccc(OC)cc2)c2cc(OCCCO)ccc2N1C(=O)Cc1ccc(OC)cc1 (stereo not given in full),0.622,-0.0563 (inactive),0.68 (inactive),-0.753 (inactive),0.436,-0.553 (inactive),0.0717,-0.19,-0.209,0.0101
O=C1N(Cc2ccccc2)c2ccccc2C[C@@]12N=C(c1ccc(OCCCO)cc1)O[C@H]2c1ccccc1,1.55,-0.789 (inactive),-2.61 (inactive),3.55 (inactive),3.03,-0.788 (inactive),0.0686,0.591,1,-0.178
CCOC(=O)C[C@H]1[C@H](OC(=O)c2cc3ccccc3oc2=O)[C@@H](NC(=O)c2ccc(-c3ccccc3)cc2)c2cc(OCCCO)ccc2N1C(=O)Cc1ccc(OC)cc1,1.2,-0.792 (inactive),-0.398 (inactive),-0.077 (inactive),1.93,-0.423 (inactive),-0.212,0.421,1.11,0.148
C=CC[C@H](OC(=O)Nc1ccc(SC)cc1)c1ccc(O)c(F)c1,-0.487,-22.7 (active),-19.7 (active),-1.19 (inactive),1.04,0.622 (inactive),-0.106,-0.176,0.223,-0.14
COC(=O)C(CC#Cc1ccc2c(c1)[C@]1(C(=O)N2)[C@H](c2ccccc2OCCO)N2[C@H](c3ccccc3)[C@H](c3ccccc3)OC(=O)[C@H]2[C@@H]1C(=O)N1CCN(c2ncccn2)CC1)C(=O)OC,1.51,2.61 (inactive),1.28 (inactive),6.83 (inactive),2.15,0.173 (inactive),-0.107,1.71,1.09,-0.0982
COC(=O)C1=CC(c2ccc(CO)cc2)=CC(C2CC2)N(Cc2cc3c(cc2Br)OCO3)C=C1C(=O)OC (stereo not given),1.54,-0.644 (inactive),-2.47 (inactive),-2.01 (inactive),2.87,0.841 (inactive),0.479,0.092,1.11,0.46
O=C1OCC=C[C@H]2OC34C=CCN(Cn5nnc6ccccc65)C(=O)[C@H]3N(CCO)C(=O)[C@@H]4[C@@H]12 (stereo not given in full),0.551,0.936 (inactive),0.159 (inactive),0.294 (inactive),2.55,-0.55 (inactive),-0.0368,-1.88,-0.481,-0.171
O=C1C[C@@](C(=O)NCC(F)(F)F)(c2ccc([N+](=O)[O-])cc2)[C@@H](c2ccc(CO)cc2I)N1CC12CC3CC(CC(C3)C1)C2,1.55,-1.36 (inactive),-0.301 (inactive),21.1 (active),2.73,0.548 (inactive),-0.189,0.515,0.978,-0.206
O=C(c1ccccc1)N1Cc2ccccc2C[C@@]2(N=C(c3ccc(OCCCO)cc3)O[C@H]2c2ccccc2)C1=O,1.54,-0.68 (inactive),-10.3 (active),5.51 (inactive),2.81,-0.231 (inactive),-0.0982,1.73,1.09,0.024
COC(=O)C(CC#Cc1ccc2c(c1)[C@]1(C(=O)N2)[C@H](C(N)=O)[C@H]2C(=O)O[C@H](c3ccccc3)[C@H](c3ccccc3)N2[C@@H]1c1ccccc1OCCO)C(=O)OC,1.56,2.79 (inactive),0.943 (inactive),5.37 (inactive),3.13,1.12 (inactive),-0.075,0.877,0.576,0.0167
CCOC(=O)C[C@H]1[C@H](OC(=O)c2ccc(-c3ccccc3)cc2)[C@@H](NC(=O)c2ccc(-c3ccccc3)cc2)c2cc(OCCCO)ccc2N1C(=O)c1ccccc1,1.26,0.495 (inactive),0.785 (inactive),1.3 (inactive),1.69,-0.783 (inactive),-0.275,0.253,1.07,-0.183
CCCCC(=C=CC[C@@H](O)c1ccc(OCCO)cc1)CCO,0.571,-0.026 (inactive),-1.56 (inactive),-1.06 (inactive),1.6,0.639 (inactive),-0.135,0.424,-0.0085,-0.333
CN1C(=O)C2CC=C(C3=CCO[C@@H]3[C@H]3CCCN3S(=O)(=O)c3ccccc3[N+](=O)[O-])CC2C1=O (stereo not given in full),0.0659,-0.0649 (inactive),-0.706 (inactive),-0.0153 (inactive),0.283,-0.66 (inactive),-0.203,-0.194,0.01,-0.171
COCCOC(=O)N1C(=O)[C@@]2(c3cc(C#CC4(O)CCCCCC4)ccc31)[C@H](C(N)=O)[C@H]1C(=O)O[C@H](c3ccccc3)[C@H](c3ccccc3)N1[C@@H]2c1ccc(OCCO)cc1,1.54,1.73 (inactive),-0.0624 (inactive),5.03 (inactive),2.51,0.662 (inactive),0.0723,1.2,1.09,0.104
Cc1ccc(S(=O)(=O)N2[C@@H](c3ccccc3)C(C(=O)O)=CC[C@H]2c2ccc(F)cc2)cc1,1.26,-0.485 (inactive),0.364 (inactive),0.311 (inactive),4.08,-0.0865 (inactive),-0.0803,-0.0184,0.76,-0.241
